Reference: the supplement of paper PMC10849652
The full data set covers some 7,900 targets. This sample favours those with a hit. About 0.6% of all pairs of compound and target were hits.

Key:
Test in all cases: log2 fold change, soluble protein after heating vs DMSO (PISA); higher = thermal stabilisation; K562 cells, 10 uM, 30 min; active = over 0.2 and 3.5 SD of the protein, either way, in both replicates (recomputed)
[1] = compound: CS(=O)(=O)c1ccc(-c2cnc(N)c(C(=O)Nc3ccccc3)n2)cc1
How it was run: (§1)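 Values are thermal stability changes relative to control samples and are taken from duplicates. They are stated as log2 fold changes. Before quantification by TMTpro 16plex LC-MS/MS with equalised channel sums, K562 cells at 2×10^6 cells/mL were treated with 10 μM compound for 30 min, heated in aliquots for 3 min across 48°C-58°C, pooled, extracted in PBS with 0.5% NP-40 at 4°C, and centrifuged at 21,000xg for 90 min to give the soluble supernatant.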

[2] = compound: C[C@@H](Oc1cc(-c2cnn(C3CCNCC3)c2)cnc1N)c1c(Cl)ccc(F)c1Cl [crizotinib]
How it was run: as §1

[3] = compound: C[C@@H]1COCCN1C2=NC(=NC(=C2)C3(CC3)S(=O)(=O)C)C4=C5C=CNC5=CC=C4
How it was run: as §1

[4] = compound: C[C@H](C1=CC=C(C=C1)C(=O)NC2=C3C=CNC3=NC=C2)N
How it was run: as §1

[5] = compound: C[C@H](Nc1ncnc2nc[nH]c12)c1cc2cccc(Cl)c2c(=O)n1-c1ccccc1 [duvelisib]
How it was run: as §1

[6] = compound: Cc1cc(Nc2cc(CN3CCOCC3)c3nc(C)c(Cc4ccc(Cl)cc4F)n3n2)n[nH]1 [gandotinib]
How it was run: as §1

[7] = compound: Cc1cc(Nc2cc(N3CCN(C)CC3)nc(Sc3ccc(NC(=O)C4CC4)cc3)n2)n[nH]1 [tozasertib]
How it was run: as §1

[8] = compound: Cc1cc(SCc2sc(-c3ccc(C(F)(F)F)cc3)nc2C)ccc1OCC(=O)O
How it was run: as §1

[9] = compound: Cc1ccc(-n2nc(C(C)(C)C)cc2NC(=O)Nc2ccc(OCCN3CCOCC3)c3ccccc23)cc1 [doramapimod]
How it was run: as §1

[10] = compound: Cc1ccc(C(=O)N(CCCN)[C@@H](c2nc3cc(Cl)ccc3c(=O)n2Cc2ccccc2)C(C)C)cc1 [ispinesib]
How it was run: as §1

[11] = compound: Cc1ccc(NC(=O)c2ccc(CN3CC[C@H](N(C)C)C3)c(C(F)(F)F)c2)cc1Nc1nccc(-c2cncnc2)n1 [bafetinib]
How it was run: as §1

[12] = compound: Cc1cccc(CC(=O)N2CCc3c2ccc(-c2cn(C)c4ncnc(N)c24)c3F)n1
How it was run: as §1

[13] = compound: Cc1cn(-c2cc(NC(=O)c3ccc(C)c(Nc4nccc(-c5cccnc5)n4)c3)cc(C(F)(F)F)c2)cn1 [nilotinib]
How it was run: as §1

[14] = compound: Cc1nc(Nc2n[nH]c3c2CN(C(=O)N[C@H](CN(C)C)c2ccccc2)C3(C)C)c2sccc2n1
How it was run: as §1

[15] = compound: Cc1nc(Nc2ncc(C(=O)Nc3c(C)cccc3Cl)s2)cc(N2CCN(CCO)CC2)n1 [dasatinib]
How it was run: as §1

[16] = compound: Cc1ncc(-c2ccnc(Nc3ccc(S(C)(=O)=O)cc3)n2)n1C(C)C
How it was run: as §1

[17] = compound: Cn1cc(-c2ccc3c(c2)CCN3C(=O)Cc2cccc(C(F)(F)F)c2)c2c(N)ncnc21
How it was run: as §1

[18] = compound: Cn1cc(-c2ccc3nnc(C(F)(F)c4ccc5ncccc5c4)n3n2)cn1
How it was run: as §1

[19] = compound: Cn1cncc1[C@@](N)(c1ccc(Cl)cc1)c1ccc2c(c1)c(-c1cccc(Cl)c1)cc(=O)n2C [tipifarnib]
How it was run: as §1

[20] = compound: FC(F)(F)c1ccc(/C=C/c2nc(COc3ccc(CCCCn4ccnn4)cc3)co2)cc1 [mubritinib]
How it was run: as §1

Measured: log2 fold change

THRAP3 (UniProt Q9Y2W1)
UniProt Q9Y2W1, sequence (Q9Y2W1 whole entry, looked up): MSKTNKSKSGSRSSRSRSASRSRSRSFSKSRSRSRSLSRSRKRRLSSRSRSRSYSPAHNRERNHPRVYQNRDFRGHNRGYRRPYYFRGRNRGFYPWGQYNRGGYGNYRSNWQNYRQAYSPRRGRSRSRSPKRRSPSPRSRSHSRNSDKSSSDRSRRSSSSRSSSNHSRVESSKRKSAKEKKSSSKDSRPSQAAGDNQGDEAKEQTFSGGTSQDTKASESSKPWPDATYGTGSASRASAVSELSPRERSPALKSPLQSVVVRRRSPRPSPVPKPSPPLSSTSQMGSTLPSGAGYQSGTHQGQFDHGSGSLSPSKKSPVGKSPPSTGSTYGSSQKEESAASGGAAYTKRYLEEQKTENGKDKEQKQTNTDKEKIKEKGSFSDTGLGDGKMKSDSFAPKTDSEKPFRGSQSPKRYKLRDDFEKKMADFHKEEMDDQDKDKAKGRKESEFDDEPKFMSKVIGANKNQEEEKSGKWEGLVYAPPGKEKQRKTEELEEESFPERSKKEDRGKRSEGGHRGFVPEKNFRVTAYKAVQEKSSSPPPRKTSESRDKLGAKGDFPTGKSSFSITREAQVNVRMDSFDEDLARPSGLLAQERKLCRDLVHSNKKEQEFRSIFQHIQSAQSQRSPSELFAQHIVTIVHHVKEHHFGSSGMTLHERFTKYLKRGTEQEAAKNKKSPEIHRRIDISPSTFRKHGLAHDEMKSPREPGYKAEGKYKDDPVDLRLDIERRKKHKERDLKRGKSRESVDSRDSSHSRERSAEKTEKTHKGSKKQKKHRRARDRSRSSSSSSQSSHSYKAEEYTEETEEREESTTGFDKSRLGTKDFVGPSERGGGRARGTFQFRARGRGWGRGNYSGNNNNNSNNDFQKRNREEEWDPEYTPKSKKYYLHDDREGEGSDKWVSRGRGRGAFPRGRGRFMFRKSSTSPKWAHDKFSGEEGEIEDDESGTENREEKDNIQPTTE
inactive: [1] 0.014 | [2] 0.04 | [3] 0.019 | [4] -0.111 | [5] 0.044 | [6] -0.003 | [7] -0.078 | [8] -0.071 | [9] 0.133 | [10] -0.043 | [11] 0.052 | [12] -0.025 | [13] 0.049 | [14] -0.177 | [15] -0.009 | [16] 0 | [17] -0.045 | [18] -0.033 | [19] 0.118 | [20] 0.063

TGFBI (UniProt Q15582)
UniProt Q15582, sequence (Q15582 whole entry, looked up): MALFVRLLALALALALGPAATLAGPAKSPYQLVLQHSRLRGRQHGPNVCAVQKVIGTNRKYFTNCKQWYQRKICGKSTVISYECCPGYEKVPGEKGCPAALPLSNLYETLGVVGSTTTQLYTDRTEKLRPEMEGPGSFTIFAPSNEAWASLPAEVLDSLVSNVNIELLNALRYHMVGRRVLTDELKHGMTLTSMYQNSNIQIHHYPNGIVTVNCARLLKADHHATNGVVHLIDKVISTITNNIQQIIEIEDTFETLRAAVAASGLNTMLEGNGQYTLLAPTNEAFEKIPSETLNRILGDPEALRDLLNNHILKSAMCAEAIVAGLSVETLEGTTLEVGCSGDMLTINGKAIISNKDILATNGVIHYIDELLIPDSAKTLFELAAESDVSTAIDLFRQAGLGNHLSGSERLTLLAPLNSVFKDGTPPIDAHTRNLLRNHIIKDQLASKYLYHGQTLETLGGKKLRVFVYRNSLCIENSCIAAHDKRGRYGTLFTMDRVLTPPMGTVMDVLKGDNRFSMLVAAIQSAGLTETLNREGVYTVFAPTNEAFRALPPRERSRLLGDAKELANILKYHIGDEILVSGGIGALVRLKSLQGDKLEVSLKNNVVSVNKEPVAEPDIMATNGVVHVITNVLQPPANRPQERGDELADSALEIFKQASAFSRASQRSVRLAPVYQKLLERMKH
inactive: [1] -0.021 | [2] -0.047 | [3] 0.215 | [4] 0.181 | [5] 0.067 | [6] -0.451 | [7] 0.031 | [8] 0.043 | [9] -0.182 | [10] -0.159 | [11] -0.241 | [12] 0.148 | [13] -0.099 | [14] 0.054 | [15] -0.04 | [16] 0.167 | [17] 0.197 | [18] 0.098 | [19] -0.063 | [20] -0.02

STAT5A (UniProt P42229)
active: [14] -0.338 | [20] 0.371
inactive: [1] 0.02 | [2] -0.002 | [3] 0.08 | [4] -0.036 | [5] 0.019 | [6] -0.033 | [7] 0.119 | [8] 0.14 | [9] -0.047 | [10] 0.275 | [11] 0.034 | [12] 0.208 | [13] -0.112 | [15] -0.191 | [16] -0.051 | [17] 0 | [18] 0.104 | [19] -0.107

STK25 (UniProt O00506)
UniProt O00506, sequence (O00506 whole entry, looked up): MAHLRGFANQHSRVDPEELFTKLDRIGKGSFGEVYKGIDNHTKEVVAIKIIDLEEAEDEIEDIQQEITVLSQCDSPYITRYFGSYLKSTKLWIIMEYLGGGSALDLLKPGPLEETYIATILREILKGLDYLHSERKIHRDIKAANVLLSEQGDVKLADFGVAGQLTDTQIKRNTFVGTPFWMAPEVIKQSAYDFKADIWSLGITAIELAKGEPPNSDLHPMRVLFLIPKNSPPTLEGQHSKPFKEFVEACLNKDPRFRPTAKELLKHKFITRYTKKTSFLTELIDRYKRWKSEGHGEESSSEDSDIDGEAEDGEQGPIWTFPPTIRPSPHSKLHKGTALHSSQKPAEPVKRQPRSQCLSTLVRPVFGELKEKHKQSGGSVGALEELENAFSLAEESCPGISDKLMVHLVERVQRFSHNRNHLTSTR
active: [14] 0.257
inactive: [1] 0.04 | [2] -0.2 | [3] -0.011 | [4] -0.026 | [5] 0.051 | [6] -0.074 | [7] -0.027 | [8] -0.001 | [9] 0.019 | [10] -0.071 | [11] -0.015 | [12] -0.055 | [13] -0.083 | [15] -0.133 | [16] -0.033 | [17] 0.008 | [18] 0.007 | [19] 0.042 | [20] -0.013

SRPRB (UniProt Q9Y5M8)
inactive: [1] -0.006 | [2] 0.01 | [3] 0.059 | [4] -0.042 | [5] 0.012 | [6] 0.055 | [7] -0.017 | [8] 0.083 | [9] -0.026 | [10] 0.055 | [11] 0.107 | [12] 0.14 | [13] 0.035 | [14] 0.026 | [15] -0.094 | [16] 0.121 | [17] 0.076 | [18] 0.031 | [19] -0.123 | [20] 0.134

TCERG1 (UniProt O14776)
UniProt O14776, sequence (O14776 whole entry, looked up): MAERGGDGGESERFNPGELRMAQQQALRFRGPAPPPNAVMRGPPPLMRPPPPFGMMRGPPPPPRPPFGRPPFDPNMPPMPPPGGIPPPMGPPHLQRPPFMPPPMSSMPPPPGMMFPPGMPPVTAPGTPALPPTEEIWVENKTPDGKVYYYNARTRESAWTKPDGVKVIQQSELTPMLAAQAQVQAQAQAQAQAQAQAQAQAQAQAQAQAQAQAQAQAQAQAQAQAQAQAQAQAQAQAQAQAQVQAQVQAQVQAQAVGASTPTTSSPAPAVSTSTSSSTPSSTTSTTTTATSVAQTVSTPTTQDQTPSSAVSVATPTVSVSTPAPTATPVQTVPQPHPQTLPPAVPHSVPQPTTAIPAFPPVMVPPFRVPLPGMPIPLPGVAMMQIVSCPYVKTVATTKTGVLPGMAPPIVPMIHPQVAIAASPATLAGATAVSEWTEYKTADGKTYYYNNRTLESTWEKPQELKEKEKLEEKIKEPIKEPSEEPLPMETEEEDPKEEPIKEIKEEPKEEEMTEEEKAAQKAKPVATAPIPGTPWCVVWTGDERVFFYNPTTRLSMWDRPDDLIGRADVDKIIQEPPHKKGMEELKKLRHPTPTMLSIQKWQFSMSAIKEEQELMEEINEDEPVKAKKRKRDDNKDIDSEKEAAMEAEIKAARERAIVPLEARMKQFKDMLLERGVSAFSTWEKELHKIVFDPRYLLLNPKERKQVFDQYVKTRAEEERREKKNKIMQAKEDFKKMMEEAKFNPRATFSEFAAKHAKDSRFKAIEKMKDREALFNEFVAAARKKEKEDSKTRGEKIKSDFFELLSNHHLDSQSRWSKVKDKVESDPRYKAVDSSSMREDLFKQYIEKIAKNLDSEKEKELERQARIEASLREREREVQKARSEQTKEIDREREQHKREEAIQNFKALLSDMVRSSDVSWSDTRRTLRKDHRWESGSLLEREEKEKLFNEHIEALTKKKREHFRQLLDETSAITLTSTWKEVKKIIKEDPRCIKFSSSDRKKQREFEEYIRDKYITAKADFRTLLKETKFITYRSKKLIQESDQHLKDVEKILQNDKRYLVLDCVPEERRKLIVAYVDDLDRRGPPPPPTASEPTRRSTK
inactive: [1] 0.079 | [2] 0.073 | [3] 0.125 | [4] -0.063 | [5] 0.138 | [6] -0.057 | [7] 0.112 | [8] 0.179 | [9] -0.079 | [10] 0.015 | [11] 0.03 | [12] 0.077 | [13] -0.093 | [14] -0.24 | [15] -0.26 | [16] 0.02 | [17] 0.088 | [18] 0.07 | [19] -0.097 | [20] 0.183

SLC30A7 (UniProt Q8NEW0)
inactive: [1] -0.01 | [2] 0.014 | [3] -0.022 | [4] -0.048 | [5] 0.081 | [7] -0.05 | [8] -0.007 | [9] -0.057 | [10] -0.016 | [11] -0.169 | [12] -0.094 | [13] -0.16 | [14] 0.052 | [15] 0.04 | [16] 0.003 | [17] 0.048 | [18] -0.026 | [19] 0.023 | [20] 0.107
active: [6] -0.348

SYMPK (UniProt Q92797)
inactive: [1] -0.031 | [2] -0.189 | [3] 0.046 | [4] -0.026 | [5] 0.077 | [6] -0.155 | [7] 0.054 | [8] 0.235 | [9] -0.09 | [10] -0.023 | [11] -0.027 | [12] 0.036 | [13] -0.192 | [14] -0.001 | [15] -0.156 | [16] 0.037 | [17] -0.017 | [18] -0.043 | [19] -0.152 | [20] 0.015

SP100 isoform 4 (UniProt P23497)
inactive: [1] -0.002 | [2] 0.062 | [3] 0.071 | [4] -0.1 | [5] 0.074 | [6] -0.008 | [7] 0.033 | [8] -0.016 | [9] -0.046 | [10] 0.062 | [11] -0.047 | [12] -0.056 | [13] -0.02 | [14] -0.061 | [15] -0.054 | [16] -0.057 | [17] 0.02 | [18] 0.026 | [19] -0.087 | [20] 0.043

SUGP1 (UniProt Q8IWZ8)
UniProt Q8IWZ8, sequence (Q8IWZ8 whole entry, looked up): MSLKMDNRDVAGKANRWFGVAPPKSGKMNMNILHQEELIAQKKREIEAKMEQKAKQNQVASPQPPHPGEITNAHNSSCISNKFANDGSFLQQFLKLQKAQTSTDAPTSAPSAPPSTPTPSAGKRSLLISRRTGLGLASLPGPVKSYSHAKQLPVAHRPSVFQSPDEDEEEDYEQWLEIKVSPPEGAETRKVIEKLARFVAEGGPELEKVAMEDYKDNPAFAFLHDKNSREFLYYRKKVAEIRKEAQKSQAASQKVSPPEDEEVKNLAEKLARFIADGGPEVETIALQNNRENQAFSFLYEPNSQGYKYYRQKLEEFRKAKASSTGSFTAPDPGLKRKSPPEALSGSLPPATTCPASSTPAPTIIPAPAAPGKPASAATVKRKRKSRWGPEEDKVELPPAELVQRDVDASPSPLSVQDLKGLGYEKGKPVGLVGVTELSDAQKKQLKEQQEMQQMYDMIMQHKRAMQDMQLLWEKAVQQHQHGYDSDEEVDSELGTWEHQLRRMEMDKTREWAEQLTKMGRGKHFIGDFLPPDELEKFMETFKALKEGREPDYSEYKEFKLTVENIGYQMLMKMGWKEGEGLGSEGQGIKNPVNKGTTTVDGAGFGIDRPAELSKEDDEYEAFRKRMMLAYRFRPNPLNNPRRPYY
inactive: [1] 0.021 | [2] -0.001 | [3] 0.015 | [4] -0.064 | [5] -0.024 | [6] -0.077 | [7] 0.042 | [8] 0.09 | [9] -0.033 | [10] 0.019 | [11] -0.033 | [12] 0.012 | [13] -0.019 | [14] -0.058 | [15] -0.139 | [16] -0.043 | [17] 0.08 | [18] -0.012 | [19] -0.007 | [20] 0.063

SREK1 isoform 2 (UniProt Q8WXA9)
UniProt Q8WXA9, sequence (Q8WXA9 whole entry, looked up): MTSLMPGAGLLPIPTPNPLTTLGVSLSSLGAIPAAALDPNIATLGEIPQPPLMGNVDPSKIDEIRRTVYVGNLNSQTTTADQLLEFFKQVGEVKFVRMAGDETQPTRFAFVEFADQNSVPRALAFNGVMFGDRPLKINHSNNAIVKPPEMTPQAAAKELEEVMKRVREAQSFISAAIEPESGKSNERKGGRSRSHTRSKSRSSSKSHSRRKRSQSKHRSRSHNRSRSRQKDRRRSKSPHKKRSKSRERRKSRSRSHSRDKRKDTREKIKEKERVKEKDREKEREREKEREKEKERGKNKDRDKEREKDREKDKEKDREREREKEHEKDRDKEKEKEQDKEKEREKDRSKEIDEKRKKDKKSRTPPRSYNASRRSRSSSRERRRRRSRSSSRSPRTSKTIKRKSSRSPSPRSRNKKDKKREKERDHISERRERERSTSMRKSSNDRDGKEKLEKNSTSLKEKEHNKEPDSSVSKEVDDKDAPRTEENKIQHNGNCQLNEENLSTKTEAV
inactive: [1] 0.317 | [2] -0.05 | [3] -0.005 | [4] -0.345 | [5] 0.026 | [6] 0.014 | [7] 0.003 | [8] 0.105 | [9] -0.027 | [10] 0.059 | [11] 0.07 | [12] 0.015 | [13] 0.156 | [15] -0.095 | [16] 0.005 | [17] -0.006 | [18] -0.11 | [19] 0.031 | [20] 0.063
active: [14] -0.593

SLK isoform 2 (UniProt Q9H2G2)
active: [17] -0.289
inactive: [1] 0.016 | [2] -0.068 | [3] 0.07 | [4] 0.014 | [5] 0.072 | [6] 0.102 | [7] -0.225 | [8] 0.052 | [9] -0.118 | [10] 0.021 | [11] -0.032 | [12] -0.076 | [13] -0.041 | [14] -0.169 | [15] -0.085 | [16] 0.015 | [18] 0.004 | [19] -0.018 | [20] 0.026

SNX1 (UniProt Q13596)
UniProt Q13596, sequence (Q13596 whole entry, looked up): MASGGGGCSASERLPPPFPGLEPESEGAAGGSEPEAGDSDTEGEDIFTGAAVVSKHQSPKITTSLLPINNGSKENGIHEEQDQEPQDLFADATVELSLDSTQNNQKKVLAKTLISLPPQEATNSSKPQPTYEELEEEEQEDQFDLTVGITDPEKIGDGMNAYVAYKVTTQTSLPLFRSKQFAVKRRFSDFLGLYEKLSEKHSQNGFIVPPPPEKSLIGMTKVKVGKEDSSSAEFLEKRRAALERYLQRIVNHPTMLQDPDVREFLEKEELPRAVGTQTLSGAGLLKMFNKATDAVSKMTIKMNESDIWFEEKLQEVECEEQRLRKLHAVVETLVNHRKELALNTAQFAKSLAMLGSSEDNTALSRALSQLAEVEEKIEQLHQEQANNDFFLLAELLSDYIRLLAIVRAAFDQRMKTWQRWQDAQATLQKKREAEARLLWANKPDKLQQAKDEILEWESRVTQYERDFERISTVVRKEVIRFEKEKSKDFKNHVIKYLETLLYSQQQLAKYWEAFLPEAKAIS
inactive: [1] -0.134 | [2] -0.247 | [3] 0.028 | [4] -0.025 | [5] -0.214 | [7] -0.054 | [8] 0.049 | [9] -0.009 | [10] -0.252 | [11] -0.149 | [12] 0.146 | [13] -0.133 | [14] 0 | [15] -0.191 | [17] 0.07 | [18] -0.028 | [19] -0.002 | [20] 0.057
active: [6] -0.319 | [16] -0.45

SPG11 (UniProt Q96JI7)
inactive: [1] 0 | [2] 0.058 | [3] -0.282 | [4] 0.619 | [5] -0.397 | [6] 0.173 | [7] -0.255 | [8] 0 | [9] -0.01 | [10] -0.328 | [11] -0.493 | [12] -0.584 | [13] -0.015 | [14] 0.117 | [15] 0.065 | [16] -0.006 | [17] -0.051 | [18] 0.146 | [19] 0.258 | [20] -0.009

SUPT5H (UniProt O00267)
inactive: [1] 0.057 | [2] 0.049 | [3] 0.129 | [4] -0.057 | [5] 0.084 | [6] -0.043 | [7] 0 | [8] 0.079 | [9] -0.043 | [10] 0.02 | [11] -0.044 | [12] 0.033 | [13] -0.055 | [14] -0.042 | [15] -0.082 | [16] 0.01 | [17] 0.024 | [18] 0.036 | [19] -0.037 | [20] 0.031
